# Laboratory results reported in PubChem BioAssay.
# Activity calls are given as the source filed them.
# Legend:
# [1] = compound effects on lung adenocarcinoma cell viability – A549, calcein-AM fluorescence, 48 h, basal, profiling panel (AID 1162); details: higher = more signal
# [2] = compound effects on differentiated 3T3-L1 adipocyte viability – cell-based, 3T3-L1 adipocytes, calcein-AM fluorescence, 48 h, basal, profiling panel (AID 1163); details: 3T3-L1 adipocytes viability, higher = more signal
# [3] = compound effects on hepatocellular carcinoma cell viability – HepG2, calcein-AM fluorescence, 48 h, basal, profiling panel (AID 1164); details: higher = more signal
# [4] = compound effects on multiple myeloma cell viability – MM1S, calcein-AM fluorescence, 48 h, basal, profiling panel (AID 1165); details: higher = more signal;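 note: viability of MM1S multiple myeloma cells under basal unstimulated conditions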
# [5] = calcein-AM signal in unstimulated myeloma cells – cell-based, calcein-AM fluorescence, 48 h, PK04 Diversity Set, profiling panel (AID 1166); details: RPMI8226 myeloma viability, higher = more signal;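 note: cells grown under basal conditions without added stimulus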
# [6] = JC-1 mitochondrial signal, unstimulated HepG2 cells – cell-based, JC-1 fluorescence, 24 h, 100 nL compound, profiling panel (AID 1167); details: HepG2 mitochondrial potential, higher = more signal
# [7] = JC-1 mitochondrial signal, unstimulated adipocytes – cell-based, JC-1 fluorescence, 3T3-L1 adipocytes, 24 h, 100 nL compound, profiling panel (AID 1168); details: JC-1 mitochondrial fluorescence, higher = more signal, called active from +8 up or from −8 down
# [8] = JC-1 mitochondrial signal, unstimulated myeloma cells – cell-based, JC-1 fluorescence, RPMI8226, 24 h, 100 nL compound, profiling panel (AID 1169); details: JC-1 mitochondrial potential fluorescence, higher = more signal
# [9] = JC-1 mitochondrial signal, unstimulated MM1S myeloma – cell-based, JC-1 fluorescence, 24 h, 100 nL compound, profiling panel (AID 1170); details: MM1S mitochondrial potential, higher = more signal
# [10] = resazurin metabolic signal in A549 cells – cell-based, resazurin fluorescence, 24 h, PK04 Diversity Set, profiling panel (AID 1171); details: A549 viability, higher = more signal, called active from +8 up or from −8 down
# Note: test concentration not given here.
SMILES,z-score [1],z-score [2],z-score [3],z-score [4],z-score [5],z-score [6],z-score [7],z-score [8],z-score [9],z-score [10]
C=CCNC(=O)[C@@H]1[C@H]2C(=O)O[C@H](c3ccccc3)[C@H](c3ccccc3)N2[C@H](c2ccccc2OCCO)[C@@]12C(=O)N(C(=O)OCCOC)c1ccc(C#CC3=CCCCC3)cc12,0.428,1.16,-0.555,-2.48,-2.4,-0.149,1.74 (inactive),-1.01,-1.82,-0.996 (inactive)
CN(C)CCCNC(=O)[C@@]1(C)c2ccccc2C(=O)N(Cc2cc(C(F)(F)F)cc(C(F)(F)F)c2)[C@H]1c1ccc(CO)cc1,-0.434,0.157,0.221,-0.309,-2.36,1.31,-0.36 (inactive),-0.0152,-0.279,-0.832 (inactive)
Cc1ccc(S[C@]2(C(=O)NC(C)C)CC(=O)N(Cc3ccccc3C(F)(F)F)[C@@H]2c2ccc(CO)cc2I)cc1,0.0252,0.384,-0.933,-2.38,-3.2,-0.361,-0.123 (inactive),-0.399,-2.48,1.32 (inactive)
Cc1ccc(S[C@]2(C(=O)NCC(F)(F)F)CC(=O)N(Cc3ccccc3)[C@@H]2c2ccc(CO)cc2)cc1,0.149,0.787,-0.479,0.0646,-1.28,0.0177,-0.291 (inactive),0.871,-0.686,0.42 (inactive)
CC=CC(O)C1C=CC2C(=O)N(C)C(=O)C2N1Nc1ccc([N+](=O)[O-])cc1[N+](=O)[O-] (stereo not given),-0.481,-0.682,0.275,-1.73,-0.485,-0.744,-0.453 (inactive),0.0263,-0.635,-0.574 (inactive)
Cc1ccc(F)cc1S(=O)(=O)N[C@@H]1CCN(Cc2ccc(Oc3ccccc3)cc2)C1,-1.26,-0.119,-1.25,-3.43,-3.16,0.998,0.546 (inactive),-1.19,-2.3,-0.214 (inactive)
C[C@H]1C2=C3C(CC[C@H]4C(OCc5ccc(F)cc5C(F)(F)F)OC[C@](C)([C@@H]34)N(C(=O)OC(C)(C)C)C2)C2COC(=O)OCC21 (stereo not given in full),-1.17,0.338,-0.659,-2.6,-3.96,-0.255,-1.06 (inactive),-0.325,-0.183,0.117 (inactive)
COC(=O)[C@@]1(Cc2ccc(OC)cc2)[C@H]2c3cc(C(=O)N(C)C)n(Cc4nc5ccccc5[nH]4)c3C[C@H]2CN1C(=O)c1ccccc1,-2.46,-0.529,-1.79,-1.37,-3.86,2.13,-1.24 (inactive),-0.737,-1.49,-0.88 (inactive)
Cc1ccc(S[C@]2(C(=O)NCC(C)C)CC(=O)N(Cc3ccccc3Cl)[C@@H]2c2ccc(CO)cc2I)cc1,-0.0583,-0.201,-0.752,-1.94,-1.67,-0.0983,-0.559 (inactive),-0.788,-1.75,0.622 (inactive)
COc1ccc([Si](C)(C)[C@H]2[C@H](CCn3cc([C@H](O)c4ccccc4)nn3)O[C@@]3(C(=O)N(Cc4ccc(N5CCC5=O)cc4)c4ccccc43)[C@@H]2C)cc1,0.399,1.19,-0.541,-0.695,-0.412,0.411,-0.391 (inactive),-0.445,-0.202,-0.869 (inactive)
O=C(CCCCCCC(=O)Nc1ccccc1)N/N=C/c1ccccc1,1.08,0.194,-0.371,-0.669,-0.419,-0.807,-0.498 (inactive),-0.045,-0.593,0.589 (inactive)
Cc1ccc(S[C@]2(C(=O)NCc3ccccc3)CC(=O)N(C(C)C)[C@@H]2c2ccc(CO)cc2I)cc1,-0.897,0.152,-0.274,-2.35,-3.15,-0.0692,-0.371 (inactive),-0.592,-1.12,1.65 (inactive)
CCOC(=O)C[C@H]1[C@H](OC(=O)c2ccc(-c3ccccc3)cc2)[C@@H](NC(=O)C2CCCCC2)c2cc(OCCCO)ccc2N1C(=O)c1ccccc1,-0.28,0.557,0.137,-0.412,-0.203,0.383,-0.983 (inactive),0.115,-0.101,-1.01 (inactive)
CCOC(=O)C[C@H]1[C@H](OC(=O)c2ccccc2-c2ccccc2)[C@@H](NC(=O)CC(C)C)c2cc(OCCCO)ccc2N1C(=O)c1ccc2ccccc2n1,0.375,0.556,0.2,-1.32,-2.05,0.851,-0.0831 (inactive),-0.537,0.32,-0.109 (inactive)
COC(=O)c1c(CC[C@@H](CO)NC(=O)N[C@H](Cn2cc(-c3ccccc3C)nn2)C(C)C)oc(C(C)=O)c1C(=O)OC,-0.657,1.55,0.308,-0.759,-0.607,-0.24,0.37 (inactive),-0.353,-1.27,-1.26 (inactive)
CCCCN1CC=CC23O[C@@H]4C=CCOC(=O)[C@@H]4[C@H]2C(=O)N(C(C)CO)[C@@H]3C1=O (stereo not given in full),-0.406,0.434,-0.208,0.638,0.0934,-1.02,-1.98 (inactive),-0.768,-0.0859,-0.384 (inactive)

SMILES,z-score [1],z-score [2],z-score [3],z-score [4],z-score [5],z-score [6],z-score [7],z-score [8],z-score [9],z-score [10]
C=CC[C@@]12N=C(c3ccc(OCCCO)cc3)O[C@@H]1c1ccccc1N(CCS(=O)(=O)c1ccccc1)C2=O,0.4,0.962,1.05,-1.41,-1.02,0.381,2.23 (inactive),-0.899,-1.22,-1.54 (inactive)
CCOC(=O)[C@H]1C/C=C/C[C@H](C(=O)OCC)C(=O)O[C@H]2[C@@H](OC)O[C@H](CO)[C@@H](OC(=O)Nc3ccc(OC)cc3)[C@@H]2OC1=O,2.98,0.202,1.12,-0.465,-0.274,1.89,1.84 (inactive),-0.292,-0.998,-1.29 (inactive)
CN1C(=O)[C@@]2(CCS(=O)(=O)c3ccccc3)N=C(c3ccc(OCCCO)cc3)O[C@H]2c2ccccc21,0.524,1.1,-0.0319,-0.624,-0.517,0.214,0.426 (inactive),-0.776,0.111,-0.254 (inactive)
COc1cc2c(cc1OC)CN(C(=O)[C@H]1[C@@H]3C(=O)O[C@@H](c4ccccc4)[C@@H](c4ccccc4)N3[C@@H](c3ccc(OCCO)cc3)[C@]13C(=O)Nc1ccc(C#CC4(O)CCCCCC4)cc13)CC2,0.943,0.0483,1.17,0.217,0.0846,-0.871,0.568 (inactive),-0.338,-0.852,-0.354 (inactive)
O=C1C[C@]2(c3ccc([N+](=O)[O-])cc3)C(=O)N(Cc3ccccc3)c3cc(CO)ccc3[C@H]2N1CC12CC3CC(CC(C3)C1)C2,0.376,-1.02,1.51,0.397,0.329,-0.821,0.286 (inactive),0.589,-1.02,-0.849 (inactive)
COC(=O)[C@H](Cc1ccccc1)N1CC(/C=C/C2CC2)=C[C@@H]1[C@@H](O)Cc1ccccc1,0.56,-0.0766,0.942,-3.21,-3.07,-0.0594,0.427 (inactive),-1.04,-2.45,0.73 (inactive)
COCCOC(=O)N1C(=O)[C@@]2(c3cc(C#CCNC(N)=O)ccc31)[C@H](C(=O)N1CCCCCCC1)[C@H]1C(=O)O[C@H](c3ccccc3)[C@H](c3ccccc3)N1[C@@H]2c1ccc(O)cc1,0.614,-0.369,-0.395,-0.787,0.337,-2.08,-0.379 (inactive),-0.216,0.444,-0.171 (inactive)
COCCOC(=O)N1C(=O)[C@@]2(c3cc(C#CC4=CCCCC4)ccc31)[C@H](c1ccc(O)cc1)N1[C@H](c3ccccc3)[C@H](c3ccccc3)OC(=O)[C@H]1[C@@H]2C(=O)Nc1nc2ccccc2s1,-0.0695,-0.898,0.0669,-1.01,-1.65,-2.79,-0.451 (inactive),-0.941,-0.887,-0.304 (inactive)
COC(=O)[C@@]1(Cc2ccc(F)cc2)[C@H]2c3cc(C(=O)N4CCCC4)n(CCF)c3C[C@H]2CN1C(=O)c1ccccc1,-0.719,0.251,0.426,-1.04,-0.374,1.98,-0.000991 (inactive),-0.0725,0.26,0.763 (inactive)
C=C[C@H](COC(C)=O)NS(=O)(=O)c1ccc(Br)cc1,0.0955,-0.569,1.05,0.661,0.402,0.549,0.0685 (inactive),-0.616,0.651,-0.201 (inactive)
Cc1c(NC(=O)/C(C#N)=C/C=C/c2ccccc2[N+](=O)[O-])c(=O)n(-c2ccccc2)n1C,-1.22,-0.355,-1.71,-3.09,-2.1,-1.76,-0.0694 (inactive),-0.588,-0.994,-1.43 (inactive)
CC(=O)NCCCC[C@@H]1NC(=O)[C@@H]2C[C@H](C(=O)O)[C@H](c3ccc(O)cc3)N2C1=O,0.0665,0.384,-0.552,0.421,-0.105,-1.14,-0.352 (inactive),0.667,0.237,-0.179 (inactive)
CCOC(=O)C[C@H]1[C@H](OC(=O)Cc2ccc3c(c2)OCO3)[C@@H](NC(=O)Cc2ccc(OC)cc2)c2cc(OCCCO)ccc2N1C(=O)c1ccccc1,0.208,-0.0437,0.547,1.08,0.192,0.873,-1.1 (inactive),0.192,-0.606,-0.0709 (inactive)
CC(C)CN1C(=O)[C@@]2(Cc3ccccc31)c1ccccc1C(=O)N(Cc1ccccc1C(F)(F)F)[C@H]2c1ccc(CO)cc1,1.23,1.06,0.493,0.939,1.2,0.786,-1.55 (inactive),0.01,-0.534,-0.236 (inactive)
CC(C)C(CO)N1C(=O)[C@]2(C)C3C(=O)OCCC/C=C\[C@H]3OC23C=CCN(c2ccc(Cl)cc2)C(=O)[C@@H]13 (stereo not given in full),-0.0554,-0.199,1.08,0.547,0.163,-0.484,-0.52 (inactive),-0.634,-0.0291,-0.503 (inactive)
